Assay outcomes (PubChem BioAssay)
TDP1 inh: inhibitors of human tyrosyl-DNA phosphodiesterase TDP1 | 350,000 compounds, 0.28% hits | recombinant TDP1, AlphaScreen DNA substrate cleavage | Potency, µM (top dose mostly 130 µM), inactives show top-dose activity change, negative = inhibition, hits mostly inhibitors | AID 485290; also: potency is read from the fitted curve at half-maximal effect; nearly all actives have a fitted effect of over 40% in size
Target sequence (Q9NUW8 whole entry, looked up): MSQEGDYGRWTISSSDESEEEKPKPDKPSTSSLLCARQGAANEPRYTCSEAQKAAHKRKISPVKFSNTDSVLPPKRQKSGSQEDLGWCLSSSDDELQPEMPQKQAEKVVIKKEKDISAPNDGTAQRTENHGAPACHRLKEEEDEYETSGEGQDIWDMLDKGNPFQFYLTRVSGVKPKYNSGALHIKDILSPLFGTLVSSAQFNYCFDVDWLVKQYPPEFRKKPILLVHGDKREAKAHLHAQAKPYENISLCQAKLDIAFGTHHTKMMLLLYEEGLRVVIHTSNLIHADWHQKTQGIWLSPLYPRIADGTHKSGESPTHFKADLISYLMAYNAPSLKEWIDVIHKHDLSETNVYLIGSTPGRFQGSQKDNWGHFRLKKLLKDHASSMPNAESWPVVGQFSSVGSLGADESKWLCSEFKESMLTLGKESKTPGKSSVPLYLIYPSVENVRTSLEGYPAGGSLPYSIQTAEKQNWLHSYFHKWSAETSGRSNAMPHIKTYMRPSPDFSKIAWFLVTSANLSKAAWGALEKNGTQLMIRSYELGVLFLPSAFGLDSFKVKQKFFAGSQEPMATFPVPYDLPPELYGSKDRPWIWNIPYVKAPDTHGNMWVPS
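Steps: enzyme plus compound, 15 min RT; add biotin/phosphotyrosine-FITC oligonucleotide (15 nM final), react 5 min; add donor/acceptor beads (10 ug/ml final), 10 min; read AlphaScreen. Tdp1 at 1 nM final.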
DT40 TDP1 CPT: DT40-hTDP1 cell growth loss with CPT | chicken DT40 Tdp1-/-;hTDP1 cells + 20 nM CPT, ATP luminescence, 48 h | Potency, µM (titrated, usually from 46.2 µM), for inactives: at the top dose activity change, negative = growth inhibition, hits mostly inhibitors | 420,000 compounds, 12% hits; also: potency is read from the fitted curve at half-maximal effect; nearly all actives have a fitted effect of over 55% in size
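Chicken DT40 Tdp1-/- cells stably complemented with human TDP1 were seeded at 400 cells/well in medium containing 20 nM camptothecin, exposed to pin-transferred compounds, and grown at 37 °C for at least 48 hr. Viability was read as ATP luminescence.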
TDP1 cell noCPT: qHTS for Inhibitors of human tyrosyl-DNA phosphodiesterase 1 (TDP1): qHTS in cells in absence of CPT; DT40 Tdp1-/- hTDP1 cells, no CPT, ATP luminescence, 48 h; Potency, µM (series often up to 46.2 µM), for inactives: at the highest dose activity change, negative = growth inhibition, usual class: inhibitors; 420,000 compounds, 15% hits; AID 686978, 2013; also: potency is read from the fitted curve at half-maximal effect; nearly all actives have a fitted effect of over 55% in size
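No-CPT arm: Tdp1-/-;hTDP1 DT40 cells (400/well) plus compounds, incubated ≥48 hr at 37 °C. Readout CellTiter-Glo luminescence.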
IL-1B inflam inh: inhibitors of inflammasome signaling (IL-1 beta secretion); 360,000 compounds, 4.7% hits; AID 743279; THP-1 LPS/ATP IL-1B secretion, AlphaLISA, 16 h; active compounds read low; activity change, % at 57.5 µM; in the data active = activity change below about -50%; inconclusive = mostly about -30% to -49%
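Secreted IL-1B measured by AlphaLISA bead assay after 16 h compound exposure of THP-1 cells; compounds (final up to 57.5 uM) added 1 h before LPS (250 ng/mL) and ATP (1.25 mM) stimulation; lower signal means less secretion.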
Giardia kill: kills Giardia lamblia | Giardia lamblia trophozoite viability | activity change, % at 7.66 µM, hits read low | 340,000 compounds, 0.15% hits | AID 540267; in the data active = activity change below about -80%; inconclusive = between about -30% and that limit;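 also: parasites exposed to compound for two days anaerobically before the ATP read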
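Luminescence from cellular ATP indicates surviving trophozoites (100 cells/well) following 48 hrs anaerobic compound treatment at 37 deg C; signal develops 15-30 min at room temperature.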
ELG1 repair inh: ELG1-dependent DNA repair inhibition; HEK293T ELG1-luciferase reporter, luminescence, 16 h; DNA damage induced by 5-fluorouridine; Potency, µM (titrated, usually from 46.1 µM), without a hit: at the top dose activity change, negative = inhibition, usual class: inhibitors; 330,000 compounds, 2.3% hits; AID 504467; also: potency is read from the fitted curve at half-maximal effect; nearly all actives have a fitted effect of over 55% in size
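Reporter activity after DNA damage by 5-fluorouridine is monitored. Compound-treated cells incubate 16 hr at 37 °C, then ONE-Glo is added for 30 min before luminescence reading.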
* marks the source's active call; other numbers are inactive results; i = inactive; ? = inconclusive; . = not tested or not shown; [ ] = dose if it differs, or a comment. Compounds with a hit are over-represented: about 19% of the library has one in this group of screens. Unless noted, calls follow the shape of the dose curve; as a rule, active = well fitted curve in the direction sought with a large enough effect; inconclusive = small, poorly fitted or top-dose-only effect, or another doubt; inactive = no such curve, though single readings can be large; an effect the other way counts as inactive or inconclusive. % is scaled to controls: 0 for no effect and ±100 for the full control effect.

SMILES | TDP1 inh | DT40 TDP1 CPT | TDP1 cell noCPT | IL-1B inflam inh | Giardia kill | ELG1 repair inh
CCC(=O)Nc1nnc(S(=O)(=O)N(C)Cc2ccccc2)s1 | 4% | 0% | -10% | . | . | .
O=C(COC(=O)c1ccc(O)cc1)Nc1cccc(S(=O)(=O)NC2=NCCCCC2)c1 | . | 1% | -10% | -13 | 35 | 17%
CC(Oc1ccc(Br)cc1)C(=O)Nc1ccncc1 (stereo not given) | . | ? | ? | 12 | 16 | 5.2µM*
NC(=O)C1=CN(C2OC(COP(=O)(O)OP(=O)(O)OC[C@H]3O[C@@H](n4cnc5c(N)ncnc54)[C@H](OP(=O)(O)O)[C@H]3O)C(O)C2O)C=CC1 (stereo not given in full) | -5%[56.1 µM] | . | . | . | . | .
CC1Cc2cc(S(=O)(=O)N3CCC(C(N)=O)CC3)ccc2N1C(=O)C1CC1 (stereo not given) | 1% | -12% | -1% | 4 | 17 | -1%
COc1cc2c(cc1OC)C(COc1ccccc1OC)N(C(C)=O)CC2 (stereo not given) | . | 0% | -17% | 17 | -2 | -18%
CC(C)(C)C(=O)Nc1ccc(S(=O)(=O)NC2=NCCCCC2)cc1 | 4% | ? | -27% | 6 | -4 | 14%
CCSc1cnn(-c2ccccc2)c(=O)c1Cl | . | 6% | ? | -94* | 11 | .
Cc1ccc(Cl)cc1NC(=O)C1CCCN1S(=O)(=O)c1ccc(-c2ccc(=O)[nH]n2)s1 (stereo not given) | 9% | -25% | 15µM* | -77* | -23 | -26%
COc1cccc(-c2sc3ccc(OC)cc3c2C#CCC(C)O)c1 (stereo not given) | -13% | ? | ? | -2 | 7 | -9%
COc1ccc(-c2noc(N3CCCC(C(=O)Nc4cc(F)ccc4F)C3)n2)cc1 (stereo not given) | . | ? | 18µM* | 0 | -7 | -3%
COc1ccc2ccccc2c1CN(C)Cc1ccccc1 | . | -29% | ? | -28 | 5 | -22%
CCOc1cc(/C=C2\SC(=O)N(CC(=O)Nc3ccccc3F)C2=O)cc([N+](=O)[O-])c1O | 7% | 8.2µM* | 21µM* | -20 | -10 | -13%
Cn1c(N)nc2nc[nH]c2c1=S | . | -15% | ? | 40 | 13 | .
Cc1ccc(-c2nc3ccc(Cl)cn3c2Nc2ccccc2)o1 | 1% | ? | ? | . | 9 | .
CCCCN(C)C(=O)Cc1c(OC)ccc2cc(Br)ccc12 | 0% | 23µM* | 18µM* | 14 | -15 | -8%
CC(C)NC(=O)c1cc(C2CCCCN2C(=O)OCCF)on1 (stereo not given) | . | -1% | 6% | -67* | . | .
O=C(NC(=S)NCCN1CCOCC1)c1ccc(F)cc1 | 1% | -13% | -19% | i | 36 | 19%
CCOC(=O)c1cc(CC)sc1NC(=O)c1ccc(N2C(=O)CCC2=O)cc1 | 3% | 1% | -15% | -13 | 7 | -22%
COc1ccc(C2CC(=O)c3cc(-c4nc(-c5ccc(Cl)cc5)cs4)c(=O)[nH]c3C2)cc1OC (stereo not given) | -4% | -27% | ? | . | . | .
CCOC(=O)c1c(NC(=O)COC(=O)Cn2cnc3c2c(=O)n(C)c(=O)n3C)sc(C)c1CC | . | 6.5µM* | -22% | 15 | -5 | ?
Cc1ccc(Cn2c(N)nc3ccccc32)cc1 | . | 18µM* | 9.2µM* | -25 | 8 | -8%
CC(C)(C)OC(=O)C[C@@H]1C/C=C\C[C@H](CC(=O)N[C@H](CO)Cc2ccccc2)C(=O)N[C@H](Cc2ccccc2)COC1=O | 1% | -47% | 13µM* | 12 | 18 | ?
Cc1ccc2cc(CCNC(=O)c3cccc([N+](=O)[O-])c3)c(=O)[nH]c2c1C | 1% | 23µM* | 16µM* | 0 | 2 | 18µM*
Cc1ccc(CNC(=O)CSc2c(C(C)C)cnc3c2c(=O)n(C)c(=O)n3C)cc1 | 5% | 15µM* | 26µM* | . | . | .
SMILES | TDP1 inh | DT40 TDP1 CPT | TDP1 cell noCPT | IL-1B inflam inh | Giardia kill | ELG1 repair inh
O=C(Nc1ccc(F)c(Cl)c1)c1cc(C2CCCCN2C(=O)CCc2ccccc2)on1 (stereo not given) | . | 15µM* | ? | -20 | . | .
CC(=O)/C=C/n1c(=S)oc2ccccc21 | -4% | 0.82µM* | 0.65µM* | -98* | -6 | ?
Cc1ccc(Cn2c(CNS(=O)(=O)c3ccc(C(C)(C)C)cc3)nc3cccnc32)cc1 | 11% | ? | ? | . | . | .
CC(=O)OCC(NC(=O)C(C)NC(=O)OC(C)(C)C)C1OC(n2cc(F)c(=O)[nH]c2=O)C(OC(C)=O)C1OC(C)=O (stereo not given) | 6% | . | . | . | 7 | .
CC(=O)c1cc2c(cc1NC(=O)CSc1nc3ccccc3[nH]1)OCO2 | 3% | . | . | . | . | ?
O=c1c2ccccc2nc(N/N=C/c2c(O)ccc3ccccc23)n1O | 8% | 3.7µM* | 5.2µM* | 136 | ? | ?
Cc1nc2ccccc2c(=O)n1/N=C/c1ccccc1F | . | -4% | 4% | -1 | -5 | ?
COCCn1c(C)c(C)c(S(=O)(=O)c2ccccc2)c1N | . | -24% | 1% | 3 | -12 | 12%
O=C(NC1CCCCC1)c1ccc(Cn2c(SCc3cccc(F)c3)nc3cccnc32)cc1 | 5% | 21µM* | 21µM* | . | . | .
COc1ccc(NC2CCCN(C(=O)CSc3ccccn3)C2)cc1OC (stereo not given) | 2% | -21% | -1% | 34 | 3 | -2%
Cc1ccc(CNC(=O)C(=O)NCCC2CCCCN2S(=O)(=O)c2ccc(C)cc2)cc1 (stereo not given) | -1% | 23µM* | ? | 13 | -2 | ?
CN(Cc1ccc(Cl)c(Cl)c1)C(C(=O)NCc1ccccc1)c1ccc(C(F)(F)F)cc1 (stereo not given) | . | ? | ? | -13 | . | .
CCOC(CNC(=O)c1cccn2c(=O)c3c(C)c(C)sc3nc12)OCC | . | 16µM* | 18µM* | 0 | 8 | ?
CC(C)OC(=O)c1c(NS(=O)(=O)c2ccccc2)sc2c1CCCC2 | 1%[56.1 µM] | 6.5µM* | 5.2µM* | 0 | 2 | -4%
COc1cccc(C(C)(O)c2nc(-c3ccc4c(c3)OCO4)cs2)c1 (stereo not given) | . | 15µM* | 21µM* | 0 | . | .
COc1ccc(CC(=O)N2CCN=C2SCc2cccc([N+](=O)[O-])c2)cc1 | -2% | -27% | ? | -18 | 31 | ?
CCOc1ccc(C(=O)Nc2nc3ccccc3[nH]2)cc1OCC | 6% | 21µM* | 8.2µM* | 31 | 1 | ?
